Results taken from the supplement of paper PMC3334620.
In all, about 33,000 sequences were measured (“E-score (-0.5 to 0.5)”: median about -0.054, highest 2% from about 0.35 on). The full list was thinned out, with the highest values kept by preference.

Biological target: T1, Stb5 (UniProt P38699)
T1 sequence: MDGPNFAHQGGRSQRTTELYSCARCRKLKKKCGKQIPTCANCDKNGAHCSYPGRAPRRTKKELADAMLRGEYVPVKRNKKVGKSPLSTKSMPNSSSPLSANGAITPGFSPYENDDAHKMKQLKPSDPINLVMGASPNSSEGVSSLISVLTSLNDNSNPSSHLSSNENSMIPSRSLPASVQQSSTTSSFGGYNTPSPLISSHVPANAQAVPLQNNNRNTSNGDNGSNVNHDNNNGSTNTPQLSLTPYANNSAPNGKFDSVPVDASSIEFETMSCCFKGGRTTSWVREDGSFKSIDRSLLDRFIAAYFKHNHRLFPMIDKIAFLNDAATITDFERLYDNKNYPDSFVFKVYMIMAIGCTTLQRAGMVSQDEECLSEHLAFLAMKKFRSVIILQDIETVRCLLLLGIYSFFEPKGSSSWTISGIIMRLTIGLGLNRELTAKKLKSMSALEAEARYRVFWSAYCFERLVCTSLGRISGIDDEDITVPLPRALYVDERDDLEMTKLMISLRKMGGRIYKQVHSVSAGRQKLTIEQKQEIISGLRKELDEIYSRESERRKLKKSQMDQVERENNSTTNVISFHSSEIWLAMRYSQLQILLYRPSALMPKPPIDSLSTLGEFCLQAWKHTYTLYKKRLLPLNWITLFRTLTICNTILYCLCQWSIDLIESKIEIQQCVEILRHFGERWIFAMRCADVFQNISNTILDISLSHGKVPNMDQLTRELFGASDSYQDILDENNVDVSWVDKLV
Assay: PBM E-score (8-mer binding enrichment) (E-score (-0.5 to 0.5)); higher = stronger / more preferred TF binding
Details: protein concentration: 200 nM; construct: GST-full length
Protocol: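 Universal 'all 10-mer' protein binding microarrays (Agilent AMADID 015681) probed with GST-tagged S. cerevisiae TFs (full-length or DBD) made by in vitro transcription/translation (PURExpress), about 100-200 nM. Bound TF was detected with fluorescent anti-GST. Each ungapped 8-mer (which stands for itself and its reverse complement) is scored by the PBM enrichment score (E-score), a modified Wilcoxon-Mann-Whitney statistic from -0.5 to +0.5, computed with the Universal PBM Analysis Suite. Scale: above 0.35 generally sequence-specific binding.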

| Sequence | PBM E-score |
| --- | --- |
| CGTTGTAA | -0.00989 |
| TAGAACAA | -0.15 |
| AGCTGTGA | -0.266 |
| GAAGGCAA | -0.234 |
| GCCGGACC | 0.281 |
| CCCGAGAC | 0.146 |
| GGGTGTAA | 0.251 |
| TAGTCAGA | -0.116 |
| AAGTCGGT | 0.324 |
| GTCCTCTA | -0.159 |
| CTCGGAGA | 0.136 |
| AGGTTCAC | -0.164 |
| GCGGCACC | 0.353 |
| AAGAGTCC | 0.118 |
| TCCCCCGA | 0.263 |
| ATCGGACG | 0.305 |
| ACAGGTCA | -0.136 |
| AAACGCCG | 0.449 |
| GCCCCGCC | 0.403 |
| AAAAAGTC | 0.175 |
| ATTATTGG | 0.0592 |
| GACGCCGC | 0.406 |
| ATCTCCAG | 0.0194 |
| GACCACAC | -0.152 |
| AGTCGGGG | 0.363 |

| Sequence | PBM E-score |
| --- | --- |
| ACGACCCA | -0.191 |
| CGGACGTA | 0.407 |
| CTCGTCCA | -0.102 |
| AGCACCAG | -0.177 |
| TAGATTGA | 0.0223 |
| CAGCAGGG | -0.0502 |
| AGGTGTTA | 0.381 |
| CAGTCCGG | 0.189 |
| AGGCCCCA | -0.255 |
| AATGACTC | -0.235 |
| AGGCCACC | -0.188 |
| CACCACCG | 0.21 |
| AGAGCGGA | 0.312 |
| GTCGGGGA | 0.382 |
| ATACCCCA | -0.0468 |
| ACCCCTAC | -0.171 |
| CAATGGCA | 0.022 |
| ATACCCGG | 0.239 |
| CATGTGGG | -0.114 |
| ATACCGTC | 0.357 |
| CGGTACCA | 0.39 |
| ACCCCGTC | 0.381 |
| GGGGTTAA | 0.404 |
| AATGCCGT | 0.425 |
| TATAGGCA | -0.262 |

| Sequence | PBM E-score |
| --- | --- |
| ACTCCGAA | 0.328 |
| AGTGACGA | -0.191 |
| ACCGCCGG | 0.414 |
| GACCGCCC | 0.322 |
| GTAACTAC | 0.109 |
| CGGGCTTA | 0.473 |
| ATTACCGG | 0.371 |
| CATAAGCG | 0.0871 |
| CCATCTAA | -0.192 |
| CTGGACTC | -0.169 |
| CGCGGTGA | 0.359 |
| AAGGACGG | 0.162 |
| AAGGGCAT | -0.336 |
| ACACCGGG | 0.417 |
| TGCCAGAA | -0.307 |
| GGCCCGAC | 0.358 |
| CCCGCGGC | 0.333 |
| CCCCGGGC | 0.265 |
| ATACCGAA | 0.242 |
| CGGGGAAA | 0.385 |
| CTACGAGA | -0.102 |
| AACACTGT | -0.22 |
| AGATAACA | -0.0529 |
| GCCAAGGA | -0.0748 |
| CGAGGTGC | -0.146 |

| Sequence | PBM E-score |
| --- | --- |
| CATCTAGC | -0.12 |
| GGGTCATA | -0.00196 |
| AAACCGGC | 0.268 |
| CGGCGGAA | 0.348 |
| CACCGTAC | 0.213 |
| GCTGGCCC | -0.184 |
| AGTCGGAC | 0.398 |
| CTTATCAA | -0.125 |
| ATAGCCAC | -0.171 |
| AGTCCGAA | 0.299 |
| ACAGGATC | -0.312 |
| TGTAACAA | -0.111 |
| ACGTGCGA | -0.0649 |
| AGGTCGCA | 0.0143 |
| CCCGATGA | 0.226 |
| TACCACGA | -0.267 |
| CGTCCGTC | 0.21 |
| AGTACCGC | 0.435 |
| CGGCCGGC | 0.284 |
| CCGTCCGC | 0.292 |
| CGCACGAA | -0.0424 |
| CTAAGACC | 0.22 |
| AGAAGCCT | -0.0816 |
| CCAGTATA | -0.066 |
| ACCTGACA | -0.145 |

| Sequence | PBM E-score |
| --- | --- |
| GGGTTCTA | 0.162 |
| CGCAGCAA | -0.192 |
| ACGGGCCT | 0.376 |
| GAGCCCGC | 0.252 |
| GCCCGCTA | 0.233 |
| AACGTCCC | -0.0635 |
| ATCGGCGC | 0.291 |
| CGCATTGC | -0.0359 |
| CGAAAGAA | 0.0281 |
| ATGCCGCA | 0.25 |
| GGGTGGTA | -0.0756 |
| CCTGATCA | -0.0914 |
| GTCCACAC | 0.162 |
| AAAGGCCG | 0.446 |
| CACCGGCC | 0.318 |
| CTCTTAAA | -0.0109 |
| ATGGCAAA | -0.0403 |
| CATAGAGG | -0.173 |
| ATAAGTCC | 0.443 |
| CGCCGACA | 0.354 |
| GCCGCAAA | 0.182 |
| ACGGTCAT | 0.368 |
| CGTGCCGC | 0.249 |
| CCCCGCTA | 0.399 |
| ACTCGTCA | -0.163 |

| Sequence | PBM E-score |
| --- | --- |
| AACCATCG | 0.041 |
| AAATGCCG | 0.435 |
| AGCCCGGG | 0.189 |
| CCTGACCA | -0.291 |
| AAACGAAG | -0.0773 |
| AAGCCCGG | 0.411 |
| GATCGGGC | 0.301 |
| GATTTGAC | 0.0761 |
| CCGTCGGC | 0.377 |
| AATCGGAG | 0.263 |
| TAAGCCCA | 0.0396 |
| TCCGTGCA | 0.23 |
| ACACCGTC | 0.424 |
| AGGCTCCG | 0.246 |
| AGGCGGAA | 0.131 |
| ATGATGCA | -0.187 |
| GTCCGTTA | 0.355 |
| CCCCGATA | 0.339 |
| ACCCCGAT | 0.441 |
| AAACCCCA | 0.0234 |
| CTGGGGCC | -0.0638 |
| GACCTCTC | -0.126 |
| CCGCGTTC | 0.193 |
| AAGGCCGT | 0.421 |
| CACCGAAG | 0.253 |

| Sequence | PBM E-score |
| --- | --- |
| ATAACGAG | -0.103 |
| CCGGGTTC | 0.24 |
| AGAACTTA | -0.169 |
| TAGTAGGA | -0.0819 |
| ATACCCCC | 0.351 |
| AGTCCGCA | 0.323 |
| ATCGGATG | 0.168 |
| AGTTCAGC | -0.299 |
| CATTGGCC | -0.214 |
| ATCCGTTA | 0.197 |
| CGAGCGGA | 0.385 |
| ACGACGGC | 0.146 |
| CAAAACAG | -0.0698 |
| ATAAAAGA | 0.0611 |
| CTAAGGCC | 0.262 |
| GAATCGAA | -0.175 |
| AATAAGCA | -0.0559 |
| ACCCTGCG | -0.165 |
| AGGCGGAT | 0.0922 |
| ATATCCGC | 0.402 |
| AACATCCC | 0.149 |
| ACGGTGAT | 0.367 |
